Assay results published in PMC12136788.
Positions count from the first letter of the chain named. Whole data set: some 24,000 sequences, median “enrichment r” near 0.99, cut for the highest 2% near 3.7. What follows is part of a selection rich in the highest values, with near analogues and random picks from the rest.

T1: UNK ZnF1-3 (human, UniProt Q9C0B0 31-174)
T1 sequence: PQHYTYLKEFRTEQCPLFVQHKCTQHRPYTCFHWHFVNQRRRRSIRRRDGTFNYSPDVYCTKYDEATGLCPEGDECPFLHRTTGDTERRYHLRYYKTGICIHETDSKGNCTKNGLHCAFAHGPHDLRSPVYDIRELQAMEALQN

B1: chr14:35505469:35505470:+_ENSMUSG00000041408_ENSMUST00000048263|mus_hu|motif|central (ssRNA)
RNA: GGGAGUUCUACAGUCCGACGAUCCUGUAUGGUAACAUUACAAACUGACAAGCAAGAUGGAUGUAAAACAGUGUAAUCUCGGGUCCGUCCAACUGUCCCUCUAAAACUGGUCCCACAACUUACACCCCCUUUCUUUGCCUGAUUCAACAGAGGAUUGAGCAUCA
B2: chr6:72561926:72561927:-_ENSMUSG00000056429_ENSMUST00000070524|mus_mus|motif|central (ssRNA)
RNA: GGGAGUUCUACAGUCCGACGAUCGUAAAUAAAACAUCACCAGAGGAGAGUGUCAUCAAAGUGCCGGUGCAAAACCUGAAGCGGUCCCAUCUCUGCCAGCCCAGACUUGCCACCAAACCCCAGAGGAGGUCACAGUCUUUUCAUCAACAGAGGAUUGAGCAUCA
B3: chr2:153237265:153237266:-_ENSMUSG00000061411_ENSMUST00000109784|mus_mus|mus_mus_mus_hu_False|8_28 (ssRNA)
RNA: GGGAGUUCUACAGUCCGACGAUCAAAAAAAAAAAAAAAAAAGUGUCCUUGUGCCCAAAGUCUCAGGUGCUUGGAGUGUGGCUAGAAACAGCUCUUUUGGAUCCCACCUCUUUCAGAAACAAAAUGUCCAACUGGUGGAGGCAGCAACAGAGGAUUGAGCAUCA
B4: chr8:80553714:80553715:+_ENSG00000104435_ENST00000220876|hu_mus|FALSE|FALSE (ssRNA)
RNA: GGGAGUUCUACAGUCCGACGAUCAGCCUCCAGCUUUUUCUGAAUCUCCUCCAGAGACAGGUCUUUCUUCUUUGGAGAAGCUAGAGUUCGUGGAGCUUCUGAGAUGGGAGAUGGUGGCUUCAAGAUCAGCUCAAAAGCCUGGCCCAACAGAGGAUUGAGCAUCA
B5: 130210676_130211900_346_CDS_ENSG00000197958_ENST00000361436|human|control|control (ssRNA)
RNA: GGGAGUUCUACAGUCCGACGAUCAAAAGUGAUAUUCCCACUGUGUUUAAUGUUUUUCUGUUUCUUUCUGUCUCUUGGUGGUUCCUUGAGGGCUUUGAUGAUCAGGGCAGAGGCAGAAGGCACCACCUCAAUCUGGGCCUGUCUCAACAGAGGAUUGAGCAUCA
B6: chr2:153237265:153237266:-_ENSMUSG00000061411_ENSMUST00000109784|mus_mus|mus_mus_mus_hu_False|8_58 (ssRNA)
RNA: B3 RNA with U78C, G79A, G115A
B7: chr2:153237265:153237266:-_ENSMUSG00000061411_ENSMUST00000109784|mus_mus|mus_mus_mus_hu_False|8_78 (ssRNA)
RNA: B3 RNA with G66A, G115A
B8: chr2:153237265:153237266:-_ENSMUSG00000061411_ENSMUST00000109784|mus_mus|mus_mus_mus_hu_False|1_8 (ssRNA)
RNA: B3 RNA with G115A, G137A, A138G, G140C, C141A, A142G
B9: 26295160_26295280_2512_CDS_ENSMUSG00000026924_ENSMUST00000091252|mouse|control|control (ssRNA)
RNA: GGGAGUUCUACAGUCCGACGAUCUCCCUUUUCUGGAUGAUGAACAACCUCUGAAGGUUUUGGUUUUACAGGAACAUAAAGUGCAGGGGCAGCAGGGGCUAGAAGGACAUUGCCACCAAAAUCUGGCAGCUCAUUUUGUGCCCACAACAGAGGAUUGAGCAUCA
B10: 1003750_1005305_5821_CDS_ENSG00000060237_ENST00000535572|human|control|control (ssRNA)
RNA: GGGAGUUCUACAGUCCGACGAUCAUGAACAGACUUUGCAUCUUCUGACUUAUUUUUACCCUCUUUCUGGGCACCGUCUGCUGCAACAGAAACCUGAAAUCGUCCCAUCUUAAAAACACCAGCUCCUGAACUAGUUGCUAGGACCAACAGAGGAUUGAGCAUCA
B11: 9430860_9430980_9933_3pUTR_ENSMUSG00000040209_ENSMUST00000041124|mouse|control|control (ssRNA)
RNA: GGGAGUUCUACAGUCCGACGAUCUUUAAAAAGAACCAACUACUAUUUGACUCUAACCCAAUCCUUCAGUAUCUGGUAUGCGCUUUGUUUUUUCCCUUGCUAACACUAGGCCCUUUCUGUGCACUGCCAGCCAAGCACAGGCAGCAACAGAGGAUUGAGCAUCA
B12: 93812015_93812135_631_5pUTR_ENSG00000117505_ENST00000370272|human|control|control (ssRNA)
RNA: GGGAGUUCUACAGUCCGACGAUCGAUUUCUCAAAAAGUCGCCCUCGGAGAGUGAUCCCGGGGGGUGCUUUGCGAAGAGGGUGCAGAAAAUGAACGGAGGAGCAGCUGGCUUGAGGGCUGGGAACACUCGCGUGUGUGAGAGAUCAACAGAGGAUUGAGCAUCA
B13: chr5:128448638:128448639:+_ENSG00000066583_ENST00000173527|hu_mus|hu_hu_hu_mus_False|28_28 (ssRNA)
RNA: GGGAGUUCUACAGUCCGACGAUCGGCACUCGCCUUAAUUAGGUUCUGAAUUUCCUUGAACUUCGGGUGGUCUUUGUCAGCCACCAGCUGUAGGAGGACAGCCUCACUCGUGGUCACGAUGAUCCCAGUGCGGGCAAGACGCUCCAACAGAGGAUUGAGCAUCA
B14: chr9:15453159:15453160:+_ENSG00000164975_ENST00000490969|hu_hu|FALSE|FALSE (ssRNA)
RNA: GGGAGUUCUACAGUCCGACGAUCAUGAUGCACAAGCCUUAUGUCAGUAAUGACAAUGACAUGUUCACAGUCUCCCUGAUGACAGUAUAAGUAAGGAAAACCCAGUUUAAUACACAAGUCAUUGAAGGUGAAAUCUUCCAUUCUCAACAGAGGAUUGAGCAUCA
B15: chr10:60895279:60895280:-_ENSMUSG00000020091_ENSMUST00000020288|mus_mus|FALSE|FALSE (ssRNA)
RNA: GGGAGUUCUACAGUCCGACGAUCACUGGAAGAUGUUUUGUUAAAAAAGUUGUAGUUCAAAAUUGUACUGAAAACUUAUCUAAAAAUAGGUCUGUAGUCAUCUUAAAAAUAAAAGGUCUCUCCUCUGAUAAGGAGAGACUGAUACAACAGAGGAUUGAGCAUCA
B16: chr4:103718443:103718444:-_ENSG00000109332_ENST00000394803|perfect_dup|FALSE|FALSE (ssRNA)
RNA: GGGAGUUCUACAGUCCGACGAUCAAAGCUGGAAGAACUUAAGUCUUCUCAGAUGAGCAUGUGAAUGAAUGGAGGGAGGUAAACAAAAAAUAAAAUUAAAAAAGAUGAGGUCUGAUAGGGGAGCAGCCGGAUAAGAAAAUCAAACAACAGAGGAUUGAGCAUCA
B17: chr4:117881997:117881998:-_ENSMUSG00000033295_ENSMUST00000150096|mus_hu|FALSE|FALSE (ssRNA)
RNA: GGGAGUUCUACAGUCCGACGAUCCAGAAGUCAUACAAAAUAAGGAUCCAAAGUGAACUCAAGAAAAAAAAAAACAAAACAAAAUAAACCCCAACCCCUACAGUGGCCCAUUCUGCAGAUACGGAUUCGCGAAAGGAAAAAUCACAACAGAGGAUUGAGCAUCA
B18: chr6:48548902:48548903:+_ENSMUSG00000052751_ENSMUST00000163452|mus_mus|FALSE|FALSE (ssRNA)
RNA: GGGAGUUCUACAGUCCGACGAUCAAGGAACAAAACAAGACCCAGUAGGCAGAAGUCAUAGGAAAGCAGAAUCCAAUCACUAUAAGUAAGAAAUGUCUAACAAUUAGACUCGCCCUACGAUAGAAGUAGUGCCUUCUGGAGGUACAACAGAGGAUUGAGCAUCA
B19: chr15:12740188:12740189:-_ENSMUSG00000022195_ENSMUST00000057256|mus_hu|FALSE|FALSE (ssRNA)
RNA: GGGAGUUCUACAGUCCGACGAUCAUAAAUGAAGUAUGAAUGAAUCUCAUACAGCUCAACAGACCUGGGGGAAAAGUGAAGACAAACAAACAAACAAACAAAAAAAAAAACAAAACCCUAAAAAAUACUUAAGGAAGACAGAUACAACAGAGGAUUGAGCAUCA
B20: 176792147_176792267_4022_3pUTR_ENSG00000144320_ENST00000272748|human|control|control (ssRNA)
RNA: GGGAGUUCUACAGUCCGACGAUCACAUGAUAGGGAGUAAAAGGCAGAGGCCAGCUUCAGAUGGGGAGUUUGGGAAGGCAUCUCUCUGAGGAGGCAAAAUUUAAGCUGAAAUCUGAGGCAGGAAAGGGCAUGGUCAGAGAACUGCAACAGAGGAUUGAGCAUCA
B21: chr2:47635579:47635580:+_ENSG00000095002_ENST00000543555|hu_hu|motif|central (ssRNA)
RNA: GGGAGUUCUACAGUCCGACGAUCACUCUAUACUGACGAACCAGAAGAAGAUCUUUUACAAAAGAUUCAAAAUUCAUUUUACGGAGCACAACACUCUGCAGAUUCUUUGCUCCUGCCGGCCCCAUGUACUUGAUCACCCCCUGGCAACAGAGGAUUGAGCAUCA
B22: 54500970_54501090_1431_3pUTR_ENSMUSG00000039156_ENSMUST00000071083|mouse|control|control (ssRNA)
RNA: GGGAGUUCUACAGUCCGACGAUCAGCUGCAUCUCAGCAUUUUGCCUCUUAAUAUUGUAGUACUGUACUUCAACUUCGUGUGUUAGCUGAAGCCAUUUCUGUAGUGCGUCAGGGACAGACCAGCUGCUUCUCAGUUCAAACUCCCAACAGAGGAUUGAGCAUCA

Target: T1, UNK ZnF1-3
Assay: nsRBNS (natural sequence RNA bind-n-seq); RBNS binding buffer (assumed for nsRBNS): 25 mM Tris pH 7.5, 150 mM KCl, 3 mM MgCl2, 0.01% Triton X-100, 500 ug/ml BSA, 20 U/ml SUPERase-In, 4 C; UNK is unkempt and MSI1 is Musashi-1; names of the RNAs are library labels; protein concentration not given here; high values mean tight binding

Binder	binding signal
B1	1.1 enrichment R
B2	3.38 enrichment R
B3	3.73 enrichment R
B4	0.56 enrichment R
B5	0.682 enrichment R
B6	3.36 enrichment R
B7	4.8 enrichment R
B8	4.46 enrichment R
B9	1.58 enrichment R
B10	1.34 enrichment R
B11	0.957 enrichment R
B12	1.73 enrichment R
B13	0.734 enrichment R
B14	1.02 enrichment R
B15	0.617 enrichment R
B16	21.1 enrichment R
B17	7.45 enrichment R
B18	2.2 enrichment R
B19	6.86 enrichment R
B20	3.56 enrichment R
B21	1.41 enrichment R
B22	1.01 enrichment R
